The inhibition is the drop in the measured response relative to a control, in per cent.

For 20 compounds, growth inhibition, inhibition and outcome results are on record in PubChem BioAssay.

Molecules are shown by their SMILES. Unmarked numbers belong to inactive results. For some of these results: Entries with a potency or affinity are not part of this list. The source made the active and inactive calls. Unless noted, the rule behind the calls is not given here.

Assay [1] is described as follows: antimalarial activity against Dd2 strain (AID 2302;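 active = growth inhibition above 50% at the single 2 µM test dose, taken to imply half-maximal potency below 2 µM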;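 note: 0% = DMSO untreated growth and 100% = chloroquine plus artemisinin killed control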). The conditions noted are these: P. falciparum Dd2 in RBCs, LDH growth readout, 72 h; at 2 µM; active compounds read high.
The nature of assay [2]: HepG2 cytotoxicity, primary screen, cytotoxicity control for P. falciparum antimalarial project, cell-based, ATP luminescence (AID 2303;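 active = inhibition above 50%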;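 note: 0% = DMSO wells and 100% = digitonin-killed cells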). The conditions noted are these: HepG2 viability, 24-48 h, at 10 µM, active compounds read high.
Assay [3] addresses L-lactate dehydrogenase (Plasmodium falciparum (isolate CDC / Honduras)) (UniProt Q27743). Description: PfLDH activity inhibition – cell lysate, 3D7 strain, counter-screen for P. falciparum growth inhibition project (AID 2304).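 Note: 0% = vehicle and 100% = reference inhibitor.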 The conditions noted are these: P. falciparum 3D7 crude extract, LDH APAD/NBT absorbance; at 2 µM; active compounds read high.
Assay [4] can be described thus: inhibition of 3D7 malaria parasite growth – strain 3D7 (AID 2306).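 Note: 0% = DMSO wells and 100% = chloroquine plus artemisinin control wells.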 The conditions noted are these: P. falciparum 3D7 erythrocytic growth, LDH absorbance, 72 h; at 2 µM; active compounds read high.
Assay [5] concerns the target Calcium-dependent protein kinase 1 (Plasmodium falciparum (isolate 3D7)) (UniProt P62344). Description: PfCDPK1 kinase inhibitors, biochemical, TCAMS library (AID 1159585; cut-off not given, nearly all actives have IC50 up to about 0.98 µM;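 note: inhibitors leave more ATP so luminescence rises with inhibition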). The following applies: recombinant PfCDPK1, Kinase-Glo ATP depletion luminescence. (In general: Kinase-Glo measures the ATP left after a reaction by luminescence.)
Assay [6] addresses Plasmodium falciparum protein kinase 6 (PK6, PF3D7_1337100) (UniProt Q8IDW1). In words: PfPK6 kinase inhibitors, biochemical, TCAMS library (AID 1159586). The conditions noted are these: recombinant PfPK6, Kinase-Glo ATP depletion luminescence.
In assay [7] the target is Protein kinase 7 (PK7), Plasmodium falciparum 3D7 (PF3D7_0213400) (UniProt Q7YTF7). Description: inhibition of Plasmodium PK7 catalytic activity – biochemical, TCAMS antimalarial set, Kinase-Glo luminescence (AID 1159587). The following applies: recombinant PfPK7, Kinase-Glo ATP depletion luminescence.
Assay [8] deals with Calcium-dependent protein kinase 4 (Plasmodium falciparum (isolate 3D7)) (UniProt Q8IBS5). Description: PfCDPK4 kinase inhibitors, biochemical, TCAMS library (AID 1159588; cut-off not given, nearly all actives have IC50 up to about 0.91 µM). The conditions noted are these: recombinant PfCDPK4, Kinase-Glo ATP depletion luminescence.
Calcium-dependent protein kinase 4 (Plasmodium falciparum (isolate 3D7)), sequence (Q8IBS5 whole entry, looked up): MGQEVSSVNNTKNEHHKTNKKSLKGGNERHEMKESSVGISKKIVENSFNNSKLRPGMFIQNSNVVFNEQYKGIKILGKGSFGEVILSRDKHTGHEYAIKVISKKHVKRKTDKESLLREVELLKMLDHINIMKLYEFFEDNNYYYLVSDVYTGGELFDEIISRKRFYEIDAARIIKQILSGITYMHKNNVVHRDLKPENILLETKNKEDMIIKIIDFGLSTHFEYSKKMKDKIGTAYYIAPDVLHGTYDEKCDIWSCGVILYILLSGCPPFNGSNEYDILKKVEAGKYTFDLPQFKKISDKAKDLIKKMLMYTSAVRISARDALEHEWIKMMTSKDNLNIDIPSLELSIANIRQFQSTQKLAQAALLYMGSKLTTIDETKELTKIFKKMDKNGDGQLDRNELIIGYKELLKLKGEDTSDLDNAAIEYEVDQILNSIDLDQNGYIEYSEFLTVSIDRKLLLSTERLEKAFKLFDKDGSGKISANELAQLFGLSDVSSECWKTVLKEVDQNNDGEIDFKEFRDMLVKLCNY

L-lactate dehydrogenase (Plasmodium falciparum (isolate CDC / Honduras)), sequence (Q27743 whole entry, looked up): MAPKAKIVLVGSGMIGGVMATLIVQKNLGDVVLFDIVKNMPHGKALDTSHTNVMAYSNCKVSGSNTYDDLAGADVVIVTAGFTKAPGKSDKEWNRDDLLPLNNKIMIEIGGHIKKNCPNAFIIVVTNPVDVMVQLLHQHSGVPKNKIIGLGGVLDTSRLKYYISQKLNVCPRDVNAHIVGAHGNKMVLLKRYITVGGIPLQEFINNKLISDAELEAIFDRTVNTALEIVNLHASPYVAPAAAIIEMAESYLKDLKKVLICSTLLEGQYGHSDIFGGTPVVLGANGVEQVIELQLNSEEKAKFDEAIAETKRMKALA
Protein kinase 7 (PK7), Plasmodium falciparum 3D7 (PF3D7_0213400), sequence (Q7YTF7 1-343): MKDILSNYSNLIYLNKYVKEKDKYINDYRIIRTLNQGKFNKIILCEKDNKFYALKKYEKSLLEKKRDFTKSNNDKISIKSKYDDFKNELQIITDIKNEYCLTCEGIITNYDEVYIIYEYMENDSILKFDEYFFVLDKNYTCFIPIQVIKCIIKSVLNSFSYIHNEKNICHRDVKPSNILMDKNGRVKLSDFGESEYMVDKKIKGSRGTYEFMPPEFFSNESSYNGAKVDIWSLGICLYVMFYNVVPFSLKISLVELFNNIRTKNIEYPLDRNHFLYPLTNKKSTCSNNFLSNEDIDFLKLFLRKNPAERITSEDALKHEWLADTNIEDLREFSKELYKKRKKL
Plasmodium falciparum protein kinase 6 (PK6, PF3D7_1337100), sequence (Q8IDW1 1-305): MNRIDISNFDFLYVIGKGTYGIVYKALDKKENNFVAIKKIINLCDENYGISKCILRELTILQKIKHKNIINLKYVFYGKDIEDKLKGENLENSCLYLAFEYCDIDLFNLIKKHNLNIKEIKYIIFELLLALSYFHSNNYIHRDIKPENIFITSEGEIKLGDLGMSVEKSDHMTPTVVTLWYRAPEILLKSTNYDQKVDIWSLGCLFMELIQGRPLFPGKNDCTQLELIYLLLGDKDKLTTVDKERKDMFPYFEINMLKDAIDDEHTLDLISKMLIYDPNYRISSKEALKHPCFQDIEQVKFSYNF
Calcium-dependent protein kinase 1 (Plasmodium falciparum (isolate 3D7)), sequence (P62344 whole entry, looked up): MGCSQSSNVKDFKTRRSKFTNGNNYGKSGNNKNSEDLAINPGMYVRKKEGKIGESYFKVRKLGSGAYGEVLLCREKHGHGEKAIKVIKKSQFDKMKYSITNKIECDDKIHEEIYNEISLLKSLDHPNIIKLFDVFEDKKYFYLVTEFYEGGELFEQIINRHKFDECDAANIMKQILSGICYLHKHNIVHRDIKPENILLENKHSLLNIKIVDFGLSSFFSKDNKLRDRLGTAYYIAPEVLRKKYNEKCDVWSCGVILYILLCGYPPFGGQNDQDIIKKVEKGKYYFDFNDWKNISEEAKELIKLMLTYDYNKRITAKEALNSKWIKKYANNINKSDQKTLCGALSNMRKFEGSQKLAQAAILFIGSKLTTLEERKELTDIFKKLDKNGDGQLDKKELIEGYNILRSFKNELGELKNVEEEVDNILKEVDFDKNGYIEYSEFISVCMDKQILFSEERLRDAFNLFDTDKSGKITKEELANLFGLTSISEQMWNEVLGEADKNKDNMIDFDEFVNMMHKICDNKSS

Turning to `NC(=O)c1cccc(C(=O)Nc2ccc(-c3cccc(-c4nc5ccc(C(F)(F)F)cc5[nH]4)c3)cc2)c1`, the growth inhibition was 86% (active) in assay [1] and 100% (active) in assay [4]. In addition, the values for the inhibition in assay [2] and in assay [3] were 74% (active) and -2%, respectively. Further, the result in assay [5], in assay [6], in assay [7] and in assay [8] was inactive.

As for `CN(/N=C/c1ccc(Cl)cc1)c1nc(NCCc2ccc(O)cc2)nc(N2CCNCC2)n1`, the results for the growth inhibition in assay [1] and in assay [4] were 97% (active) and 101% (active), respectively. Also, the inhibition in assay [2] is 10%; in assay [3], 4%. Also, the outcome in assay [5], in assay [6], in assay [7] and in assay [8] was inactive.

For the compound `Cc1ccc(NC(=O)N2CCN(CCCCCNC(=O)/C=C/c3ccc(Cl)c(Cl)c3)CC2)cc1C`, the values for the growth inhibition in assay [1] and in assay [4] were -5% and 94% (active), respectively. Also, the inhibition is 7% in assay [2] and 0% in assay [3]. Besides, the outcome in assay [5], in assay [6], in assay [7] and in assay [8] was inactive.

Consider `O=C(NC1CCC(CCN2CCc3ccc(-c4cnccn4)cc3CC2)CC1)c1cccc(-n2cccn2)c1` (stereo not given), for which the growth inhibition in assay [1] was 1%; in assay [4], 93% (active). Also, the results for the inhibition in assay [2] and in assay [3] were 23% and -3%, respectively. In addition, the result in assay [5], in assay [6], in assay [7] and in assay [8] was inactive.

On to `COc1cc(NC(=O)c2ccc3c(=O)n(Cc4ccccc4)c(=S)[nH]c3c2)cc(OC)c1OC`, for which the growth inhibition in assay [1] is 47%; in assay [4], 94% (active). Besides, the results for the inhibition in assay [2] and in assay [3] were 6% and -3%, respectively. In addition, the result in assay [5], in assay [6], in assay [7] and in assay [8] was inactive.

For `CN1CCN(c2cc3c(cc2Cl)CCN3C(=O)Cc2ccc(Cl)c(NC(=O)Nc3cccc(C#N)c3)c2)CC1`, the growth inhibition in assay [1] is 40%; in assay [4], 99% (active). Also, the inhibition in assay [2] and in assay [3] was -1% each time. Further, the outcome in assay [5], in assay [6], in assay [7] and in assay [8] was inactive.

`Cc1ccc(C)c(CN2CCC(CNC(=O)c3cc4ccc5cccnc5c4[nH]3)CC2)c1`: the growth inhibition in assay [1] is 10%; in assay [4], 95% (active). In addition, the inhibition in assay [2] is 25%; in assay [3] it was -3%. Further, the result in assay [5], in assay [6], in assay [7] and in assay [8] was inactive.

As to `CCc1ccc(C2CCN(CCCCNC(=O)c3ccc(NC(=O)c4ccc(Cl)cc4)cc3)CC2)c(OC)c1`, the growth inhibition was 80% (active) in assay [1] and 101% (active) in assay [4]. Besides, the inhibition in assay [2] is 26%; in assay [3] it was -6%. For the same compound, the outcome in assay [5], in assay [6], in assay [7] and in assay [8] was inactive.

Take `N#Cc1ccc(-c2ccc(C(=O)NCCCCN3CC=C(c4ccc5c(c4OCC4CC4)CCCC5)CC3)cc2)cc1`: the growth inhibition in assay [1] was 83% (active); in assay [4] it was 100% (active). Also, the figures for the inhibition in assay [2] and in assay [3] were 22% and 4%, respectively. Further, the outcome in assay [5], in assay [6], in assay [7] and in assay [8] was inactive.

Consider `COc1ccc2nccc([C@@H](O)CN3CCC(NC(=O)c4ccc(Cl)c(OC)c4)CC3)c2c1`, for which the growth inhibition in assay [1] is 28%; in assay [4], 87% (active). Besides, the inhibition in assay [2] is 26%; in assay [3], 5%. For the same compound, the result in assay [5], in assay [6], in assay [7] and in assay [8] was inactive.

For `Cc1ccc(O)cc1C[C@@H]1C(=O)CC[C@@]2(C)[C@H]1CC[C@]2(C)O`, the growth inhibition is -6% in assay [1] and 96% (active) in assay [4]. For the same compound, the inhibition is 4% in assay [2] and 1% in assay [3]. Further, the outcome in assay [5], in assay [6], in assay [7] and in assay [8] was inactive.

As for `COCC(=O)N(Cc1ccccc1-c1cccc(CNCc2ccc3c(c2)OCO3)c1)C1CCN(Cc2ccccc2)CC1`, the values for the growth inhibition in assay [1] and in assay [4] were 72% (active) and 94% (active), respectively. The inhibition in assay [2] was 33%; in assay [3], -1%. The result in assay [5], in assay [6], in assay [7] and in assay [8] was inactive.

For `C=CCc1cc(C)ccc1OCCCON1C(N)=NC(N)=NC1(C)C`, the growth inhibition in assay [1] and in assay [4] was 96% (active) each time. The inhibition in assay [2] was 64% (active); in assay [3] it was -6%. In addition, the outcome in assay [5], in assay [6], in assay [7] and in assay [8] was inactive.

As for `Nc1nccc2ccc(-c3cccc(O)c3)cc12`, the growth inhibition in assay [1] is 71% (active); in assay [4] it was 95% (active). Moreover, the values for the inhibition in assay [2] and in assay [3] were 43% and 7%, respectively. The outcome in assay [5], in assay [6], in assay [7] and in assay [8] was inactive.

Consider `Cc1nc(-c2nc(N3CCOCC3)ncc2-c2ccsc2)sc1C`, for which the growth inhibition in assay [1] is 75% (active); in assay [4], 89% (active). Also, the inhibition in assay [2] is 5%; in assay [3] it was -7%. Besides, the outcome in assay [5], in assay [6], in assay [7] and in assay [8] was inactive.

As to `CC(Cc1ccc(NC(=O)c2ccc(CC(C)NCc3ccc(Cl)cc3)cc2)cc1)NCCc1cccc(Cl)c1` (stereo not given), the figures for the growth inhibition in assay [1] and in assay [4] were 75% (active) and 101% (active), respectively. For the same compound, the results for the inhibition in assay [2] and in assay [3] were 95% (active) and -5%, respectively. For the same compound, the result in assay [5], in assay [6], in assay [7] and in assay [8] was inactive.

As to `c1cc(CN2CCC(CCN3CCCCC3)CC2)cc(-c2cccc(-c3nc4ccccc4[nH]3)c2)c1`, the growth inhibition in assay [1] was 101% (active); in assay [4], 100% (active). Further, the inhibition in assay [2] is 95% (active); in assay [3], -3%. In addition, the result in assay [5], in assay [6], in assay [7] and in assay [8] was inactive.

Regarding `COc1cc2c(cc1C(F)(F)F)N(C(=O)Nc1cc(-c3ccncc3)cc(-c3cccnc3)c1)CC2`, the growth inhibition is 50% (active) in assay [1] and 95% (active) in assay [4]. Further, the results for the inhibition in assay [2] and in assay [3] were 64% (active) and 7%, respectively. Moreover, the result in assay [5], in assay [6], in assay [7] and in assay [8] was inactive.

For `CC(=O)Nc1ccc(OCCN(Cc2ccccc2C(F)(F)F)c2ccc(C#N)c(C(F)(F)F)c2)c(Cl)c1`, the growth inhibition is 78% (active) in assay [1] and 98% (active) in assay [4]. Further, the figures for the inhibition in assay [2] and in assay [3] were -6% and -3%, respectively. The result in assay [5], in assay [6], in assay [7] and in assay [8] was inactive.

Regarding `CCc1c(CCNCCCCCCNCCc2ccc([N+](=O)[O-])cc2)ccc(OC)c1OC`, the values for the growth inhibition in assay [1] and in assay [4] were 2% and 101% (active), respectively. Also, the inhibition was 35% in assay [2] and 6% in assay [3]. The outcome in assay [5], in assay [6], in assay [7] and in assay [8] was inactive.
